Screening data as filed in PubChem.
Mcl1 Noxa PPI = Mcl-1/Noxa binding inhibitors, primary screen, biochemical, TR-FRET, 1536-well. Induced myeloid leukemia cell differentiation protein Mcl-1 (Homo sapiens), Q07820. TR-FRET Mcl-1/Noxa peptide binding, 2 h. inhibition, % at 21.7 µM. 220,000 tested, 1.5% active;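 active = compounds that cut the protein-peptide binding signal by more than 50% relative to plate controls in a single-dose test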;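 also: His-tagged Mcl-1 with rhodamine Noxa BH3 peptide and terbium anti-His antibody; 0% = Mcl-1 plus Noxa peptide wells and 100% = peptide-only wells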
Target sequence (Q07820 whole entry, looked up): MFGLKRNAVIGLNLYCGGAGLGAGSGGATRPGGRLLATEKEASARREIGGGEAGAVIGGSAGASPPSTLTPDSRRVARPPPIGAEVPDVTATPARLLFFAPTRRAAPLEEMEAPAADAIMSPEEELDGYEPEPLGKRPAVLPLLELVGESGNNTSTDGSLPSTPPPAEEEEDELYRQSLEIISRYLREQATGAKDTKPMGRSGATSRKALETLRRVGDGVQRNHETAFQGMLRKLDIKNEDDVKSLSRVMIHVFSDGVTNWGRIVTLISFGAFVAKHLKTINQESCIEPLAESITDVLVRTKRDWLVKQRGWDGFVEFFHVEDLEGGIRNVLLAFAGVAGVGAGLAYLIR
Bim-Mcl-1 = inhibitors of Bim peptide binding to Mcl-1, primary screen, biochemical, bead-based flow cytometry, multiplex. Induced myeloid leukemia cell differentiation protein Mcl-1 (Homo sapiens), Q07820. Bim peptide-Mcl-1 binding. inhibition, % at 10 µM. 190,000 tested, 0.1% active; in the data active = inhibition above about 40%;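 also: 0% = no compound tracer wells and 100% = peptide blocker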
Mcl1-Bid inh = Mcl-1/Bid binding inhibitors, primary screen, biochemical, TR-FRET, 1536-well | Induced myeloid leukemia cell differentiation protein Mcl-1 (Homo sapiens), Q07820 | TR-FRET Mcl-1/Bid-Dy647 peptide binding | 220,000 tested, 0.97% active | inhibition, % at 21.7 µM | AID 1021, 2008;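 active = compounds that cut the binding signal by more than half at the single screening dose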;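 also: His-tagged Mcl-1 with europium anti-His antibody binding Bid BH3 peptide; 0% = Mcl-1 plus peptide wells and 100% = peptide-only wells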
MCL1-BIM inh = inhibitors of MCL1 binding to BIM-BH3, primary screen, biochemical, fluorescence polarization | Induced myeloid leukemia cell differentiation protein Mcl-1 (Homo sapiens), Q07820 | GST-MCL1 / FITC-Bim-BH3 fluorescence polarization | inhibition, % at 10.9 µM | 320,000 tested, 0.68% active | AID 2057, 2009;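 active = inhibition above the mean inhibition of all tested compounds plus 3 SD, set per campaign, cut at about 40% in these data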;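 also: 0% = DMSO wells and 100% = unlabeled Bim-BH3 peptide control; higher means more loss of mP so more displacement of Bim peptide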
14-3-3 Bad PPI = inhibitors of 14-3-3 zeta/Bad binding, primary screen, biochemical, TR-FRET, bovine 14-3-3 zeta; 14-3-3 protein zeta/delta (Bos taurus), P63103; TR-FRET 14-3-3zeta/Dy647-pBad peptide displacement, 1 h; inhibition, % at 21.7 µM; 220,000 tested, 0.71% active;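 active = inhibition above about 70%, limit read from the data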;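 also: 0% = full 14-3-3 plus peptide FRET controls and 100% = background without 14-3-3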
eIF4E 4G PPI = eIF4E–eIF4G protein interaction inhibitors, primary screen, biochemical, uHTS, TR-FRET, eIF4GI fragment; Eukaryotic translation initiation factor 4E (Mus musculus) + Eukaryotic translation …; TR-FRET eIF4E-eIF4GI(517-606) binding, 2 h; inhibition, % at 21.7 µM; 220,000 tested, 0.37% active;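 active = inhibition above about 30%, limit read from the data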;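 also: 0% = full FRET control wells and 100% = background wells lacking eIF4GI fragment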
* = called active by the depositor; / = no result shown; [ ] = another dose, or the depositor's remark. Only some compounds are listed: those with a hit (about 2.6% of all), similar ones and a draw of the others.

SMILES	Mcl1 Noxa PPI	Bim-Mcl-1	Mcl1-Bid inh	MCL1-BIM inh	14-3-3 Bad PPI	eIF4E 4G PPI
NC(=O)CC(NC(=O)Cc1cccc2ccccc12)c1ccc(N2CCN(c3ccccn3)CC2)c([N+](=O)[O-])c1 (configuration not stated)	/	/	/	1	/	/
CC(=O)c1ccc(N2CCN(C(=O)c3ccc4c(c3)OCO4)CC2)cc1	/	/	/	-4	/	/
C=CCOC(=O)C1=C[C@H](c2coc3ccccc3c2=O)C[C@H](OCCCCO)O1	/	/	/	10	/	/
Cc1c(CCC(=O)O)c(=O)n2c([nH]c3ccccc32)c1C#N	18	0	-76	-5	12	1
CN(c1cccc(NC(=O)c2ccccc2N(C)S(C)(=O)=O)c1)S(C)(=O)=O	16	-7	68*	0	-5	-3
CCN1Cc2c(/C=C/c3ccccc3)nc3ccc(OC)cc3c2N(c2cccc(Cl)c2)C1	-8	/	-27	-18	2	5
COc1cccc(-n2nnc3c(=O)n(CC(=O)NC4CCCC4)cnc32)c1	52*	-3	9	-2	-4	0
CC(C)CC(=O)N1CCC(N2CCN(c3ccccc3)CC2)CC1	18	2	48	1	52	50*
CC1SC(C)C(=O)N(CC(=O)Nc2ccc([N+](=O)[O-])cc2)C1=O (configuration not stated)	-26	0	-79	1	-2	-2
O=C(Nc1ccc(-c2nc3ccccc3[nH]2)cc1)c1cccc(N2C(=O)CCC2=O)c1	-20	-5	24	2	1	-1
Cc1ccc(O)c(N=CC2=C(O)c3ccccc3C2=O)c1	63*	-1	-39	43*	1	-1
COc1ccc(NC(=O)CSc2cn[nH]n2)c(OC)c1	/	/	/	-3	/	/
O=C(Cn1c(=O)n(Cc2ccco2)c(=O)c2c3c(sc21)CCCCC3)Nc1ccccc1	41	0	-17	14	9	10
O=C1NCCSC1c1ccccc1 (configuration not stated)	/	/	/	3	/	/
COc1ccc(-c2nnn(CC(=O)N(CCCO)C(C(=O)NC3CCCC3)c3ccncc3)n2)cc1 (configuration not stated)	7	0	87*	4	-4	-1
Cc1cc2nc(-c3ccc(SCc4ccc(C(=O)O)cc4)nc3)[nH]c2cc1C	76*	4	-62	1	-8	-1
c1ccc(Nc2c(-c3ccco3)nc3ccccn23)cc1	17	-4	-40	6	-8	-6
O=C1S/C(=C\c2ccc(O)c([N+](=O)[O-])c2)C(=O)N1c1ccccc1Cl	16	0	-1	-7	-4	-2
Cc1cc(C)n(CC(=O)NC2CCCCC2C)c(=O)c1C#N (configuration not stated)	/	/	/	-2	/	/
COc1ccc(C(=O)C(c2ccccc2)N2CCOCC2)cc1 (configuration not stated)	3	2	-8	-5	71*	-11
CCOC(=O)N1CCN(Cc2ccc(F)cc2F)CC1	13	0	26	-9	91*	4
COc1ccc2nc(NC(=O)c3cccc(-c4cc5ccccc5oc4=O)c3)sc2c1	54*	-2	87*	-14	69	30
COc1ccccc1C(=O)N1CCC(N2CCN(c3ccccc3OC)CC2)CC1	16	/	24	2	25	6
O=c1cc(-c2ccccc2Cl)oc2c(NS(=O)(=O)c3cc(Cl)cc(Cl)c3O)ccc(O)c12	110*	0	70*	13	10	15
Cc1ccc(-c2cc(C(=O)Nc3ccccc3C)c3ccccc3n2)o1	66*	-2	12	16	-6	3
CCn1c(SCC(=O)N/N=C/C=C/c2ccco2)nnc1-c1ccc(OC)cc1	18	-2	-14	10	80*[fluorescence artefact?]	22
Cc1ccccc1-n1c(SCC(=O)N/N=C/c2c(C)nn(-c3ccccc3)c2C)nc2ccccc2c1=O	12	-1	6	1	89*	-1
CCc1ccc(N(C(=O)c2csnn2)C(C(=O)NCc2ccccc2)c2ccco2)cc1 (configuration not stated)	-23	-1	-6	12	95*[fluorescence artefact?]	9
O=C(O)CCCN1C(=O)/C(=C\c2ccc(-c3nc4ccccc4s3)o2)SC1=S	104*	/	87*	23	81*	15
